KCNQ2 inh – rat KCNQ2 potassium channel inhibitors, primary screen, cell-based, CHO-K1, FluxOR thallium flux, B-score. Potassium voltage-gated channel subfamily KQT member 2 (Rattus norvegicus), O88943. 20 min; hits give low values. B-score at 10 µM. actives 1.1% (n = 310,000). AID 2156, 2009;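 active = fluorescence ratio B-score at most minus 3 library SDs, with starting brightness B-score within 2 library SDs, cut at about -5.5 in these data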
KCNQ2 pot – potentiators of rat KCNQ2 potassium channel | Potassium voltage-gated channel subfamily KQT member 2 (Rattus norvegicus), O88943 | CHO-K1 KCNQ2, FluxOR thallium flux fluorescence; hits give high values | B-score at 10 µM | actives 0.54% (n = 310,000) | AID 2239, 2010;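 active = fluorescence ratio B-score at least 3 SD of library B-scores, with initial fluorescence B-score within 3 of them, cut at about 5.3 in these data; same plate scores as AID 2156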;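 note: B-score of peak minus minimum over baseline fluorescence ratio after K+ and Tl+ stimulus; positive B-score means potentiation of KCNQ2 with more thallium influx and brighter signal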
Kir21 conf inh – mouse Kir2.1 channel blockers, retest, confirmation, cell-based, FluxOR thallium flux, duplicate; shares compounds with KCNQ2 pot; Kir2.1-expressing cells, FluxOR thallium flux fluorescence; hits give low values; Tl flux remaining, % of negative control (hits give low values), % at 10 µM; actives 41% (n = 2,300);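 active = Primary-screen hit whose thallium flux fell at least 3 control SD below untreated wells in both duplicates, with normal baseline fluorescence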;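 note: 0% = blank wells without stimulus and 100% = stimulated no-compound controls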
Target sequence (P35561 whole entry, looked up): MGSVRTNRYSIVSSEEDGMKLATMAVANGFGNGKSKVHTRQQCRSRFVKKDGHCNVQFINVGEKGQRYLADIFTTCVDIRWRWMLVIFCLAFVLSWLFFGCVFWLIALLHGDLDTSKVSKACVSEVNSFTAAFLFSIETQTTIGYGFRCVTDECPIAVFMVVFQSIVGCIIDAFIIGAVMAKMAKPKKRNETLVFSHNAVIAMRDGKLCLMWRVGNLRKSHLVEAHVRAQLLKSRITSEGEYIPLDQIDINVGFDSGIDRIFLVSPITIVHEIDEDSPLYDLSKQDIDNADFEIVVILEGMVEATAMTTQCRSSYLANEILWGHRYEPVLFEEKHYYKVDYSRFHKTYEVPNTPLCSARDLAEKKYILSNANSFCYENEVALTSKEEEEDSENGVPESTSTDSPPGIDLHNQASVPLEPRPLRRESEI
HEK293 ctr – parental HEK293 activity in Kir2.1 inhibitor counter-screen | parental HEK293 cells, FluxOR thallium flux fluorescence; 0% = unstimulated blank wells | shares compounds with KCNQ2 pot | FluxOR signal as % of negative control (100 = no effect), % at 10 µM | actives 19% (n = 2,300);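 active = dye signal at least 3 control SD above or below untreated wells in both duplicates, raw fluorescence within 3, either direction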;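 note: percent is based on the flux ratio of peak minus minimum fluorescence over baseline F0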
CHO-K1 ctr – nonspecific thallium flux increase in parental CHO-K1, confirmation, counter-screen for KCNQ2 potentiator project, cell-based, FluxOR thallium flux, duplicate; shares compounds with KCNQ2 pot; AID 2282, 2010; activity increase over 3SD of controls, % at 10 µM; parental CHO-K1 cells, FluxOR thallium flux fluorescence; zero = vehicle mean+3SD, 100% = vehicle-minus-blank window; actives 43% (n = 1,200);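 active = signal rise of at least 3 SD above the untreated control mean, in both duplicate wells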;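 note: counter screen of KCNQ2 potentiator hits so any rise reflects channel-independent effects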
KCNQ1 sel pot – human KCNQ1 channel potentiation off-target, confirmation, selectivity assay for KCNQ2 potentiator project, cell-based, CHO, FluxOR thallium flux. shares compounds with KCNQ2 pot. CHO KCNQ1 stable, FluxOR thallium flux fluorescence; beyond 3SD, as % of vehicle-control signal. activation over 3SD threshold, % at 10 µM. actives 28% (n = 1,200). AID 2283, 2010;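 active = fluorescence ratio rise of at least 3 SD of vehicle wells above their mean, in both replicate wells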;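 note: 0% = vehicle mean plus 3 SD and 100% = vehicle minus unstimulated blank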
KCNQ2 pot confirm – rat KCNQ2 channel potentiators, confirmation, cell-based, CHO, FluxOR thallium flux, duplicate; actives 68% (n = 1,200); CHO-KCNQ2 cells, FluxOR thallium flux fluorescence; AID 2287, 2010; potentiation, less the hit threshold, % at 10 µM; shares compounds with KCNQ2 pot;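 active = fluorescence ratio rising 3 SD or more over the vehicle control mean in both replicates, plus primary screen hit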;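 note: peak minus minimum thallium fluorescence divided by baseline after K/Tl stimulus; 0% = vehicle mean plus 3 SD and 100% = vehicle minus unstimulated blank difference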
Kir2-1 sel – mouse Kir2.1 channel activation off-target, confirmation, selectivity assay for KCNQ2 potentiator project, cell-based, HEK293, FluxOR thallium flux | shares compounds with KCNQ2 pot | HEK293 Kir2.1, FluxOR thallium flux fluorescence | activity over 3SD threshold, % at 10 µM | actives 2% (n = 1,200);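 active = fluorescence ratio rise of at least 3 SD above the vehicle-control mean, seen in both replicates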;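 note: 0% = vehicle mean plus 3 SD and 100% = vehicle minus no-stimulus blank window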
KCNQ2 W236L MoA – potentiators of retigabine-insensitive KCNQ2 W236L, mechanism study for KCNQ2 potentiator project, cell-based, rat KCNQ2 W236L, CHO, automated patch clamp; shares compounds with KCNQ2 pot; automated patch clamp current; current increase over 3SD of negative controls (%), hits give high values, % at 25 µM; actives 10% (n = 940); AID 2558, 2010;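 active = current increase at least 3 SD of the untreated controls above them in both duplicate recordings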
An asterisk follows results filed as active; i = inactive; / = no result shown. A selection: hits, their analogues and other compounds. The true share with any hit is near 1.6%.

SMILES	KCNQ2 inh	KCNQ2 pot	Kir21 conf inh	HEK293 ctr	others
O=C(Cc1ccc(Cl)c(Cl)c1)Nc1ccccc1N1CCCC1	i	7.2*	i	i	CHO-K1 ctr=103*;KCNQ1 sel pot=-13;KCNQ2 pot confirm=56*;Kir2-1 sel=-50;KCNQ2 W236L MoA=i
O=C(Cn1ncc2c3ccccc3n(Cc3ccccc3F)c2c1=O)NCC1CCCO1 (configuration not stated)	i	6*	i	i	CHO-K1 ctr=22*;KCNQ1 sel pot=-17;KCNQ2 pot confirm=-4;Kir2-1 sel=-29;KCNQ2 W236L MoA=i
COc1ccccc1CC(NC(C)=O)C(=O)NC1CCN(S(=O)(=O)c2ccccc2)CC1 (configuration not stated)	i	/	/	/
N#C/C(=C\c1ccccc1Br)C(=O)NC1CC1	i	/	/	/
Cc1[nH]n2c(=O)cc(-c3ccc([N+](=O)[O-])cc3)nc2c1-c1ccccc1	i	/	/	/
CCCCOc1ccc([N+](=O)[O-])cc1C(=O)O	i	2.7	/	/
CC(=O)c1cccc(NC(=S)N2CCN(c3ccccn3)CC2)c1	i	/	/	/
Cc1ccc(S(=O)(=O)NC2c3cccc4cccc(c34)C2Sc2n[nH]c(N)n2)cc1 (configuration not stated)	i	/	/	/
C=CCn1c(Cc2cccs2)nnc1SC/C=C/c1ccccc1	i	/	31%*	i
N#Cc1cnc(N)c(Br)c1	i	1.3	/	/
CCOc1ccc(-c2nc(CSCC(=O)NC3CC3)c(C)o2)cc1	i	0.64	/	/
CCCCn1c(=O)nc2n(-c3ccc(Cl)cc3)c3ccccc3cc-2c1=O	i	0.07	/	/
O=S(=O)(/C(=C/c1ccc(C(F)(F)F)cc1)c1nc2ccccc2[nH]1)c1ccccc1	-7.8*	-7.8	i	i
Cc1cccc(/C=C2\Sc3ccc(C(=O)N4CCCCC4)cc3N(C)C2=O)c1	i	/	/	/
C=CCN(c1nc(C)cc(OC)n1)S(=O)(=O)c1ccccc1	i	/	55%*	72%*
NC(CS(=O)O)C(=O)O (configuration not stated)	i	/	/	/
CNS(=O)(=O)c1cccc(C(=O)OCC(=O)/C=C2/N(C)c3ccccc3C2(C)C)c1	i	1.3	/	/
N#CC1=C(N)N(c2ccccc2)C(c2cccc([N+](=O)[O-])c2)C1(C#N)C#N (configuration not stated)	i	/	59%*	72%*
CCCC1/C(=N/O)CC(c2ccccc2)NC1c1ccccc1 (configuration not stated)	i	/	/	/
CC(C)(C)c1ccc(C(=O)NC(=S)N2CCCCCC2)cc1	i	8.8*	i	268%*	CHO-K1 ctr=-24;KCNQ1 sel pot=37*;KCNQ2 pot confirm=0.7*;Kir2-1 sel=-21;KCNQ2 W236L MoA=4.9%*
COc1ccc(CNCCC(c2ccc(OC)cc2)c2ccccc2OC)cc1 (configuration not stated)	i	/	38%*	i
CC(Cl)C(=O)Nc1ncc(C(F)(F)F)cc1Cl (configuration not stated)	i	0.2	/	/
Cc1ccc(N2CCN(C(=O)c3cc(COc4c(C)cccc4C)on3)CC2)c(C)c1	i	/	/	/
COC(=O)c1sccc1NC(=O)c1cc(-c2ccc(C)cc2C)nc2ccccc12	i	/	/	/
CC(C)[C@H]1COC(NC2=N[C@@H](C(C)C)CO2)=N1	i	0.78	/	/
SMILES	KCNQ2 inh	KCNQ2 pot	Kir21 conf inh	HEK293 ctr	others
COc1ccc(-c2c(C(F)(F)F)[nH]n3c(=O)cc(-c4ccccc4)nc23)cc1	i	15*	i	225%*	CHO-K1 ctr=-18;KCNQ1 sel pot=66*;KCNQ2 pot confirm=49*;Kir2-1 sel=-31;KCNQ2 W236L MoA=i
CCCCCCCCCn1c2c(c(=N)c3c1CCC3)CCCC2	i	19*	9.0%*	i	CHO-K1 ctr=39*;KCNQ1 sel pot=-4;KCNQ2 pot confirm=-88;Kir2-1 sel=-114;KCNQ2 W236L MoA=i
Cc1ccccc1OCCNc1cc(N2CCNCC2)ccc1[N+](=O)[O-]	i	/	36%*	i
O=C(Cc1cccc(C(F)(F)F)c1)Nc1ccccc1	i	9*	i	i	CHO-K1 ctr=35*;KCNQ1 sel pot=59*;KCNQ2 pot confirm=13*;Kir2-1 sel=-35;KCNQ2 W236L MoA=i
COc1ccc(CCNC(=O)CCCn2ncn3c(cc4occc43)c2=O)c(OC)c1	i	0.7	/	/
CC(C)(C)c1ccc(C(=O)NCC(=O)OCC(=O)c2ccc3c(c2)-c2ccccc2C3)cc1	i	1.2	/	/
O=C(NNc1ncc(C(F)(F)F)cc1Cl)c1ccc(Cl)c(Cl)c1	i	12*	i	i	CHO-K1 ctr=-12;KCNQ1 sel pot=-19;KCNQ2 pot confirm=1.2*;Kir2-1 sel=-30;KCNQ2 W236L MoA=6.1%*
COc1cccc(NC(=O)C(NC2CCCC2)c2ccccc2)c1 (configuration not stated)	i	/	/	/
O=C(NC(Nc1nc2ccc([N+](=O)[O-])cc2s1)(C(F)(F)F)C(F)(F)F)c1cccnc1	i	1.3	/	/
Clc1ccc(Nc2ccc(Cl)nn2)cc1	i	6.6*	i	i	CHO-K1 ctr=17*;KCNQ1 sel pot=36*;KCNQ2 pot confirm=14*;Kir2-1 sel=-33;KCNQ2 W236L MoA=25%*
Cn1cncc1C(=O)c1ccccc1	i	/	/	/
CCOC(=O)N1CCc2c(sc3c2c(=O)n(Cc2ccccc2)c(=O)n3CC(=O)NCC2CCCO2)C1 (configuration not stated)	i	0.43	/	/
C=CCn1c(NCc2cc(Cl)ccc2O)nc2ccccc21	i	/	/	/
CCN(CC)S(=O)(=O)c1ccc(N2CCOCC2)c(NC(=O)c2ccccc2)c1	i	/	/	/
Cc1ccc(C)c(NC(=S)NCCN(C2CCCCC2)C2CCCC2)c1	i	0.02	/	/
CCC(C)[C@@H]1NC(=O)N(CCCN2CCCC2=O)C1=O (some centres not stated)	i	1.6	/	/
O=C(CN(Cc1ccco1)C(=O)Cn1nnc(-c2ccc(F)cc2)n1)NC1CCCC1	i	0.08	/	/
COc1ccc(C)cc1NC(=O)NNC(=O)C1CCC(C(C)(C)C)CC1 (configuration not stated)	i	11*	i	i	CHO-K1 ctr=-8;KCNQ1 sel pot=-16;KCNQ2 pot confirm=31*;Kir2-1 sel=-24;KCNQ2 W236L MoA=i
Cc1n[nH]c(=O)c2c(NC(=O)CSc3ccc(Br)cc3)oc(C)c12	i	2.8	/	/
CCC(NC(=O)NC1CCCCC1)c1ccccc1 (configuration not stated)	i	19*	i	i	CHO-K1 ctr=-18;KCNQ1 sel pot=-13;KCNQ2 pot confirm=70*;Kir2-1 sel=-35;KCNQ2 W236L MoA=i
